# Source: PubChem BioAssay (National Center for Advancing Translational Sciences (NCATS))
# D2 PAM-1 = human D2 receptor positive allosteric modulation. P14416. 360,000 compounds, 0.23% hits. potentiation, % (concentration not given with the values). DiscoveRx D2 beta-arrestin cells, luminescence, 90 min; 100% = 57 uM dopamine signal; in the data active means potentiation above about 50%; inconclusive means mostly about 30% to 49%
# Target sequence (P14416 whole entry, looked up): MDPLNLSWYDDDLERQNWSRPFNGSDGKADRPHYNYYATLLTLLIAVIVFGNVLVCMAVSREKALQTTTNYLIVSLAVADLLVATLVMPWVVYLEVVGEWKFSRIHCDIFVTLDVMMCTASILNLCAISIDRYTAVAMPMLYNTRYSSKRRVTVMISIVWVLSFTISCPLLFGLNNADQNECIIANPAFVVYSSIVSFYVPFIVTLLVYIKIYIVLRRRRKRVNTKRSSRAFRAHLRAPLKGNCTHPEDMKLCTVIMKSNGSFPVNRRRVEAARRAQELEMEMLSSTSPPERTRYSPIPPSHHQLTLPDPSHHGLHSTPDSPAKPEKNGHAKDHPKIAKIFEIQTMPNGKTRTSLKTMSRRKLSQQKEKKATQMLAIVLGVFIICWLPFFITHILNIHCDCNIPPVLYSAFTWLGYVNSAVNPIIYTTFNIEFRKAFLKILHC
#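 PathHunter D2 cells, attached overnight at 37 deg C, received compound in DMSO plus dopamine at EC20 (50 nM final) for 90 min at 37 deg C. Beta-arrestin recruitment was read as luminescence after 1 h with detection reagent at ambient temperature.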
# D2 ag-1 = agonists of human D2 dopamine receptor. P14416. HEK293 T-REx D2 cells, calcium flux agonist mode. activation, % at 2 µM. 340,000 compounds, 0.53% hits;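 active means activation over 3 SD above normal in the single-dose calcium agonist read, cut at about 30% in these data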; further: 0% is about no effect
#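 HEK293 Trex D2 cells, tetracycline-induced, o/n 30 C 5% CO2; no-wash Ca dye, RT 30–90 min; 10-cycle baseline, 23 nl cpd added, kinetic Ca read 180 s; agonist hits = positive Ca response.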
# D2 PAM-2 = positively modulates the human D2 dopamine receptor allosterically; P14416; HEK293 T-REx D2, calcium flux, EC20 dopamine potentiation; potentiation, % at 10 µM; 340,000 compounds, 0.34% hits; AID 485347;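 active means potentiation over 3 SD above the plate norm, cut at about 30% in these data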; further: 0% is about no effect
#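 Potentiation of an EC20 dopamine calcium response is measured in a force-coupled, tetracycline-inducible Hek293 Trex D2 line. Compound-only kinetic reads over 180 s flag agonists before dopamine addition.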
# D2 antag = antagonizes the human D2 dopamine receptor | HEK293 TREx D2 cells, calcium flux, dopamine EC80 | inhibition, % at 10 µM | 340,000 compounds, 2% hits | AID 485344; in the data active means inhibition above about 30%; inactive means below that, where a call was filed; further: 0% is about no effect
#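 Calcium mobilization kinetics were recorded at 1 s intervals in tetracycline-induced HEK293 T-REx D2 cells, first for 180 s after compound addition and then 180 s after EC80 dopamine.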
# D2 ag-2 = activates the human D2 dopamine receptor. P14416. DiscoveRx PathHunter D2 beta-arrestin, luminescence, 90 min; 100% = 57 uM dopamine signal. activation, % (no concentration beside the values). 360,000 compounds, 0.084% hits. AID 624465; in the data active means activation above about 40%; inconclusive means between about 15% and that limit
#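 DiscoveRx PathHunter D2 beta-arrestin cells (2,100/well) attached overnight, then compound-stimulated 90 min at 37 C in HBSS/10 mM HEPES/0.1% Tween-20 buffer; beta-galactosidase complementation read by luminescence after 1 h at ambient temperature. Dopamine 57 uM final (EC100) as control.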
# An asterisk follows results filed as active; u = inconclusive; x = no result shown; ! = not confirmed by another sample. Most compounds without a hit are left out; they make up all but 2.4% or so of the library.
SMILES,D2 PAM-1,D2 ag-1,D2 PAM-2,D2 antag,D2 ag-2
Cn1c(=O)c2c(nc(NCc3ccccc3)n2Cc2ccccc2)n(C)c1=O,x,x,15,x,x
c1cnc2ccc(C(c3nnnn3C3CCCCC3)N3CCCCC3)cc2c1 (stereo not drawn),-18,1,42*,5,-3
O=C(Nc1ccccc1N1CCN(c2ccccc2)CC1)C12CC3CC(CC(C3)C1)C2,7,0,32*,1,1
Cc1cccc(Cn2ncc(Cl)c(Cl)c2=O)c1,2,-1,12,-8,0
Cc1cc(-c2nn(-c3ccccc3F)cc2CN2CCC(C(N)=O)CC2)c(C)s1,-27,0,-19,-1,-3
Oc1cccc(-c2nc(-c3cccs3)c(-c3cccs3)[nH]2)c1,x,0,2,x,x
COc1ccc(Cl)c(N2CCN(CCCNC(=O)Nc3ccc(C)cc3)CC2)c1,-24,-1,-23,36*,3
COCC(=O)N1CCN(c2cccc(C(F)(F)F)c2)CC1,-22,0,-23,44*,-19
O=C(CC1Nc2ccccc2NC1=O)NC1CCCCC1 (stereo not drawn),-4,0,-2,1,-1
CCOc1ccccc1N(C)C(=O)Cn1cnc2onc(-c3ccc(F)cc3)c2c1=O,x,-1,0,x,x
Cc1ccc(OCCCCN2CCC(C)CC2)cc1,-16,1,-21,49*,2
Cc1cc(C)nc(N2CCCC(C(=O)NCc3ccc4c(c3)OCO4)C2)n1 (stereo not drawn),-5,-1,1,-5,-6
Cc1ccc(NC(=O)c2cc(=O)n(Cc3ccccc3)c(=O)[nH]2)cc1C,-5,x,9,34*,3
Cc1ccc2c(c1)N(CC(=O)N1CCCC1)C(=O)CO2,-2,1,-8,1,-3
CCOc1ccc(S(=O)(=O)N2CC(=O)Nc3ccccc32)cc1C#N,-1,0,-4,2,-3
Cc1ccc(OCC(O)CN2CCOCC2)cc1C (stereo not drawn),-2,-1,2,5,-3
COc1ccc(/C=C(\C#N)c2nc(-c3cc(Cl)ccc3OC)cs2)cc1,x,0,-17,x,x
Cc1ccc(S(=O)(=O)CC(=O)c2ccc(C)c([N+](=O)[O-])c2)cc1,-8,1,0,79*,2
CN(C)S(=O)(=O)c1ccc2c(c1)c(=O)c(C(=O)N1CCN(c3cccc(Cl)c3)CC1)cn2C,x,3,15,x,x
O=C(CN1C(=O)NC2(CCCC2)C1=O)Nc1cc(C(F)(F)F)ccc1N1CCCCC1,2,1,17,-13,4
Cc1nc(N2CCCC2)c2c(C(=O)N3CCN(c4cccc(C)c4C)CC3)c(C)oc2n1,x,1,-5,x,x
CC1CCCN(CCCNC(=O)c2ccc3c(c2)N(Cc2ccc(F)cc2)C(=O)c2ccccc2S3=O)C1 (stereo not drawn),-39,2,-19,74*,-9
CC1CCCN(CCCNC(=O)C2CCCN(c3ncnc4c3nc3n4CCCCC3)C2)C1 (stereo not drawn),-17,0,-2,-3,-2
CNC(=S)N1N=C(c2ccc(OC)cc2)CC1c1ccc(Cl)cc1Cl (stereo not drawn),0,0,-3,15,1
COc1ccc(C(=O)NCC2OCCc3ccccc32)cc1 (stereo not drawn),-13,1,6,-29,-1
SMILES,D2 PAM-1,D2 ag-1,D2 PAM-2,D2 antag,D2 ag-2
O=C(NCc1ccccc1CN1CCCC1)c1cc2cc(Cl)ccc2o1,-3,0,-19,40*,5
c1nc(NCC2(N3CCOCC3)CCCCC2)c2ccsc2n1,-8,-2,38*,-3,-1
Cc1ccc(C)c2[nH]c(=O)c(CN(CC3CCCO3)C(=S)NCc3ccco3)cc12 (stereo not drawn),1,-1,2,6,1
O=C(OCC(=O)N1CCN(c2ccccc2)CC1)c1cccc([N+](=O)[O-])c1,-9,-2,-17,30*,-4
Cc1n[nH]c(=S)n1/N=C/c1ccc(OCc2ccc(Cl)cc2Cl)cc1,-12,0,1,31*,3
CCN(CC)CCN(C(=O)c1ccco1)c1nc2cc(C)cc(C)c2s1,x,0,-16,x,x
O=C(c1ccco1)N1CCCC(N2CCN(c3ccccc3F)CC2)C1 (stereo not drawn),-41,8,-11,-18,-2
CCc1cccc(C)c1NC(=O)c1cc(CN2CCCC2)on1,x,-1,0,x,x
CN(C)CCCNC(=O)N1c2ccccc2C=Cc2ccccc21,-16,1,6,33*,-5
CCOC(=O)c1c(C)n(C)c2ccc(OC)c(NC(=O)CCN3CCC(Cc4ccccc4)CC3)c12,-16,0,-32,91*,-3
Cc1onc(-c2ccccc2Cl)c1C(=O)NCCCN1CCOCC1,-1,1,7,15,-1
COC(=O)c1nn(-c2cccc(C)c2)c2nnc(Cc3ccccc3)c(=O)n12,11,0,-12,63*,5
COC(C[C@H](O)C[C@H](O)[C@H](C)OCc1ccccc1)OC,-4,-1,12,38*,-3
CCn1c(SCC(=O)Nc2ccc3c(c2)c2ccccc2n3CC)nnc1-c1ccco1,-21,0,9,45*,0
O=C(C1CC1)N1CCc2cc(Br)cc(S(=O)(=O)N3CCN(c4cccc(C(F)(F)F)c4)CC3)c21,x,x,8,x,x
Fc1ccc(C(c2nnc(-c3ccccc3)o2)N2CCN(c3ccccc3)CC2)c(Cl)c1 (stereo not drawn),x,x,8,x,x
CCc1ccc(CN(C(=O)COc2c(C)cccc2C)C2CCS(=O)(=O)C2)cc1 (stereo not drawn),-9,0,2,-3,0
CN(C)C(=O)c1cccc(-c2cnc3cccnn23)c1,-1,x,x,x,-3
Cc1[nH]c2ccc(C(=O)N3CCN(c4ccccc4F)CC3)cc2c1C,x,3,2,x,x
O=C(NC1CCN(Cc2ccc(Cl)c(Cl)c2)CC1)c1ccccc1,-37,-2,-29,81*,2
COc1ccc(-c2cn3nc(N4CCC(C(=O)Nc5cccc(OC)c5)CC4)sc3n2)cc1,x,0,-7,x,x
COc1ccc(CCNC(=O)C2(c3cccs3)CCOCC2)cc1OC,x,2,9,x,x
CCCCN(C)C(=O)c1nc2ccccn2c1CN1CCN(c2cnccn2)CC1,-3,0,-4,-11,-1
CC1=C(C(=O)N2CCOCC2)CC(CC(=O)NCCCCc2ccccc2)C(=O)N1Cc1ccc(F)cc1 (stereo not drawn),3,x,x,x,4
O=C1C=C(c2n[nH]nc2-c2ccccc2)C[C@@H](c2ccc(F)cc2)C1,2,x,x,x,-5
CN(C)C(=O)c1c(NC(=O)c2ccco2)sc2c1CCCCC2,20,0,34*,35*,-1
O=C(Nc1nnc(-c2ccccc2F)s1)C1CCCO1 (stereo not drawn),2,1,1,40*,-1
